Assay results published in ChEMBL document CHEMBL3988442, “University of Dundee, Small-Polar-MMV Screening Library” (2021).
Hit rate of the full screen: of about 48,000 compounds, about 13,000 (27%) showed an effect of 50% or more. The list shows a part of the results.

These compounds were tested on Wolbachia pipientis (assay: Anti-Wolbachia Cell-Based Screen). Details: 5 µM.
Assay type: functional
Parameters: scale not given: in the data most compounds retested in dose-response had high values

SMILES	Percent Effect [%]
Cc1ncsc1CN1C[C@@H]2COC[C@]2(COc2ccc(C#N)cn2)C1	-4.86
Cn1cncc1-c1nnc([C@H]2CCN(CC(C)(C)C)C2)o1	-4.073
O=C1N(c2ccccc2)C[C@H]2CN(C3CCC3)CCN12	-7.27
CCN1CC(C)(C)CN(C(=O)CCc2ccccc2)CC1=O	98.77
Cn1nccc1CNC(=O)CCn1nc(C(F)(F)F)cc1C1CC1	108.8
Cc1ncsc1CN1CC(C)(C2CC2)CC1=O (centres undefined)	-4.839
O=C1CC(N(C(=O)c2ccc3[nH]c4c(c3c2)CCCC4)C2CC2)C(=O)N1 (centres undefined)	7.465
COCC(=O)NC[C@H]1CC[C@H](c2ccnc3ncnn32)CC1	112
NC(=O)c1ccc(=O)n(Cc2cc(Br)ccc2Cl)n1	5.907
Cc1cccc(C2(NC(=O)CCCn3cncn3)CCCC2)c1	-10.46
CN1CC(=O)N(c2ccccc2)CC12CCN(Cc1nccn1C)C2.O=C(O)C(F)(F)F.O=C(O)C(F)(F)F (centres undefined)	-13.15
COc1ccc(-c2noc(C3CCS(=O)(=O)C3)n2)cc1OC (centres undefined)	-2.853
CCCn1ncc(-c2ccnc(NC3CC(C)(C)NC(C)(C)C3)n2)c1C	10.1
CCO[C@H]1C[C@@H](O)C12CCN(S(=O)(=O)c1ccccc1OC)CC2	-9.049
CC(NC(=O)CCC(=O)c1cccs1)c1nnc2n1CCC2 (centres undefined)	109.2
Cn1ccnc1CN1CCCN(C(=O)c2ccc3[nH]nnc3c2)CC1	102.4
CN(CCN1CCCCC1=O)Cc1cc2cc3c(cc2[nH]c1=O)OCO3	9.765
COc1ccc(S(=O)(=O)NC(=O)c2cscn2)cc1C	-8.824
O=C(NC[C@H]1OC[C@@H]2CCN(c3ncccn3)C[C@@H]21)c1ccnnc1	8.157
Cc1oc(-c2ccsc2)nc1CC(=O)NCCS(C)(=O)=O	-2.536
CN1CCN(c2ncccc2CNc2ncccc2C#N)CC1	1.331
Cc1ccc(CN(C)CC(=O)NC2(C)CCS(=O)(=O)C2)cc1 (centres undefined)	2.715
CC(C)(C)c1cn(C2CCN(C(=O)c3cnccn3)CC2)nn1	-4.102
O=C(CC(F)(F)F)N1CCc2[nH]nc(-c3ccc4c(c3)OCO4)c2C1	-1.74
CC(C)CCN1CCNC(=O)C1CC(=O)N1CCc2sccc2C1 (centres undefined)	-6.453
Cn1ccnc1-c1ccc(NCC2COCCO2)nn1 (centres undefined)	-2.389

SMILES	Percent Effect [%]
C=Cn1ncc(CN2C[C@@H]3CCCN3C[C@@H]2Cc2ccccc2)c1C	-5.258
CCOCC1CC2(CCN(Cc3ccccn3)CC2)CO1 (centres undefined)	-6.984
Cl.NCC1CCCCN1C(=O)Cc1cccc(Br)c1 (centres undefined)	-8.019
O=C(O)C(F)(F)F.O=C(O)C(F)(F)F.c1ccc(N2CC[C@H](OCC3CC3)[C@@H]2Cc2cccnc2)nc1	102.1
CCCSc1ccccc1NC(=O)N1CCN(C(=O)c2ccc[nH]2)CC1	-3.563
O=C(NCc1cccnc1)c1ccc2nccn2c1	107.5
COc1ccc(Br)c(C(=O)NCC2CCN(S(=O)(=O)C3CC3)CC2)c1	-4.78
CC(CS(C)(=O)=O)N(C(=O)CCc1ccsc1)C1CC1 (centres undefined)	-7.747
Cn1cc(-c2nc(CNCCn3cccn3)cs2)cn1	1.057
COc1cccc(CNC(=O)C(C)n2ccnc2C(C)C)c1OC (centres undefined)	-21
O=C1NCC2(CCCN(C(=O)Nc3cccc(-c4cscn4)c3)CC2)O1 (centres undefined)	-23.17
O=C(c1cccnc1-n1cncn1)N1CCN(CC(F)(F)F)CC1	-6.052
N#Cc1ccccc1OCCN1CCCC1Cn1cccn1 (centres undefined)	7.756
Cc1ccc(C)c(OC2CCN(C(=O)NCC(=O)N3CCCC3)CC2)c1	99.13
O=C(O)C(F)(F)F.O=C(c1cccc(F)c1)N1CC[C@H]2[C@H]1CCN2CC1CCOCC1	-10.34
CC(C)CNC(=O)c1cc2c(s1)CCN2Cc1cccnc1	-6.846
CC(C)(C)OC(=O)N1CCCN1C(=O)c1cccc(F)c1F	-1.297
CNC(=O)[C@H]1C[C@@H]2CN(Cc3cccc(C)c3)C[C@H]1O2.O=C(O)C(F)(F)F	116.6
Cc1nc(C)n(CC2CCCCN2CC(=O)Nc2nncs2)n1 (centres undefined)	-8.145
Cc1cc(C)c(CCNC(=O)CN2CCCN(C(N)=O)CC2)c(C)c1	7.662
CCc1cccc(N2CCC(NC(=O)c3cc[nH]n3)CC2)c1	15.39
CC(C)N(C)S(=O)(=O)N(Cc1cccs1)CC1CCCO1 (centres undefined)	1.212
Cc1cnn(CC(C)NCc2ccc(S(C)(=O)=O)cc2)c1 (centres undefined)	4.95
CCCn1ccc2cc(NC(=O)CC3CCCO3)ccc21 (centres undefined)	3.072
Cc1csc(NC(=O)NCCCN2CCC(C(N)=O)CC2)n1	96.37
CC1Cc2ccccc2N1C(=O)Cn1nc(-c2cccs2)cc(N)c1=O (centres undefined)	146.8

SMILES	Percent Effect [%]
CSCC[C@H](N)C(=O)NCc1cc2n(n1)CCCN(C(=O)N(C)C)C2	122.1
Cc1ccccc1OC1CCN(C(=O)c2c[nH]c(=O)[nH]c2=O)CC1	25.29
Cc1cc(C2CCCN(CCCNS(C)(=O)=O)C2)n[nH]1 (centres undefined)	-11.22
CC(C)COC(=O)N1[C@@H](c2ccco2)[C@@H](CO)C[C@]12CCCCNC2=O	102
Cc1nc(NC(=O)C(C)S(C)(=O)=O)sc1Cc1ccc(F)cc1 (centres undefined)	3.284
CC(C1CCN(Cc2cnn(C)c2C2CC2)CC1)N1CCCC1 (centres undefined)	22.88
CCn1nc2c(cc1=O)CN(Cc1nc(-c3ccoc3)no1)CC2	-3.016
O=C(C(CNCc1ccncc1)c1ccccc1)N1CCOCC1 (centres undefined)	0.2839
CCC(C)N(Cc1cccnc1)Cc1cc2c(cc1OC)OCO2 (centres undefined)	6.738
CC(SCCC(=O)NC(N)=O)c1ccc(F)cc1F (centres undefined)	-2.178
COCCNc1ncc(-c2cccc(OC)c2)c(-c2nccn2C)n1	73.04
CC(CN(C)C)Nc1nc(O)cc(Cc2ccccc2F)n1 (centres undefined)	94.63
c1cc(-c2c[nH]c([C@@H]3COCCN3CC3CC3)n2)ccn1	-6.01
CC(C)[C@H]1CN(S(=O)(=O)c2cccnc2)C[C@@H]1N	-3.763
O=C(c1ccc(-n2cnnn2)cc1)N1CCCC(n2ccnc2)C1 (centres undefined)	90.08
O=C(NCC1(O)CCOCC1)c1ccc(F)cc1	96.45
CN1C[C@@H]2CN(C(=O)NCc3ccccc3)CCC[C@]2(C(=O)O)C1.O=C(O)C(F)(F)F	10.95
CC(C)(C)C(=O)N1CCCN(c2ncnc3nc(N)ccc23)CC1	6.072
CC(N1CCN(C(=O)NCc2cccc(C#N)c2)CC1)C(F)(F)F (centres undefined)	-0.6976
CN(C)c1ccc(C(=O)N(Cc2ccncc2)CC2CCCO2)nn1 (centres undefined)	-20.14
COc1ccc([C@@H]2CN(C(=O)CCc3cc(Cl)no3)C[C@H]2N(C)C)cc1	-5.122
CCCS(=O)(=O)N1CCN(c2cc(-n3cnc(C)c3C)nc(C)n2)CC1	2.706
N#Cc1ccc(OC2CCN(CC(=O)NCC3CCCO3)CC2)cc1 (centres undefined)	1.578
CCN(C(=O)c1ccc2nnc(C3CCN(S(C)(=O)=O)C3)n2c1)C(C)C (centres undefined)	-8.044
Cc1cc(-c2cnn(CCNC(=O)c3cccnc3)c2C2CC2)on1.Cl	-6.458
O=C(N1CCCC1)N1CC[C@H]2OCC[C@@]2(COc2ncccc2F)C1.O=C(O)C(F)(F)F	-10.69

SMILES	Percent Effect [%]
O=C(O)C(F)(F)F.O=C1NC2(CCN(c3ncccn3)CC2)CC1c1cccnc1 (centres undefined)	-4.388
CC(C)C(NCc1ccc(Cn2cncn2)cc1)c1ccccc1 (centres undefined)	124.9
CC1(C)CN(C(=O)c2cnc(CN3CCCC3)s2)CC[C@]1(C)O	-20.27
COCC(=O)NCC[C@H]1CC(C)(C)Oc2ccc(OC)cc21	109.1
CSCCC(CO)NC(=O)c1sc(-c2ccccc2Cl)nc1C (centres undefined)	13.6
Cn1c(=O)[nH]c(=O)n2c(CC(=O)NCc3ccccc3)cnc12	108.8
CC1CCCCN1C(=O)c1nc2c(n1C(C)C)CCN(C)C2.O=C(O)C(F)(F)F (centres undefined)	0.8763
Cc1cnn(CC2CC2)c1NC(=O)c1cccnc1O	-0.1453
COc1ccc(Cl)cc1NC(=O)CNc1ccn(CC(N)=O)n1	12.03
O=C(NCC1CC1)C1CCC2(CCN(C(=O)c3ccncc3)CC2)O1.O=C(O)C(F)(F)F (centres undefined)	111.8
CN(Cc1nccn1C)CC1CCOc2ccccc2C1 (centres undefined)	12.56
O=C(c1ccco1)N1CCc2onc(CN3CCCC3)c2C1	-15.89
COc1ncc(C)cc1NC(=O)CCc1ccccn1	-10.54
O=C(C[S+]([O-])Cc1ccc(F)cc1Cl)N1CCc2sccc2C1 (centres undefined)	-9.716
Cc1cccc(OC2CCN(c3ncc(C#N)cc3Cl)CC2)n1	-14.79
Cc1nc(N2CCCC2)nc2c1CN(C(=O)N(C)C)CC2	100.4
O[C@]12CC[C@H](CC1)N(Cc1ccc(F)cc1)C2CN1CCOCC1 (some centres undefined)	104
CN1C(=O)CC(C(=O)O)C12CCN(Cc1ccc(Cl)c(Cl)c1)CC2 (centres undefined)	-9.214
CCOCC1CN(Cc2cnn(C)c2)Cc2nn(C)cc21.O=C(O)C(F)(F)F (centres undefined)	-12.04
O=C(Cc1cccs1)NC1CCN(c2cccc(F)c2)CC1	-15.75
CCN(C(=O)C1=NN(c2ccccc2)C(=O)CN1)c1ccccc1	14.38
CC1CCc2nc(NS(=O)(=O)c3cnn(C)c3)sc2C1 (centres undefined)	97.97
O=C(c1ccccc1Cl)N1CC[C@H](O)[C@@H](N2CCOCC2)CC1	95.8
Cc1cccc(N2CCC3(CCN(Cc4ccccn4)CC3)CC2)n1.O=C(O)C(F)(F)F.O=C(O)C(F)(F)F	8.022
CN(C)CCOCC1CN(C(=O)[C@H]2CCCO2)Cc2ccnn2C1 (some centres undefined)	-10.91
CC(C)Nc1nc2c(c(NC3CC3)n1)CN(C(=O)c1ccnnc1)CC2	10.08
